The sample as a whole holds a higher share of hits than the screen did.
KDM5B inhibitor – KDM5B demethylase inhibition; AID 1347165; Q9UGL1; 220,000 compounds, 2.6% hits; Potency, µM (series often up to 57.7 µM), hits mostly inhibitors; KDM5B demethylase, FDH-coupled NADH fluorescence (FDH is formaldehyde dehydrogenase); active = well fitted inhibition curve with a large enough effect; note: 0% is about no effect; nearly all actives have a fitted effect of over 70% in size
Target sequence (Q9UGL1 whole entry, looked up): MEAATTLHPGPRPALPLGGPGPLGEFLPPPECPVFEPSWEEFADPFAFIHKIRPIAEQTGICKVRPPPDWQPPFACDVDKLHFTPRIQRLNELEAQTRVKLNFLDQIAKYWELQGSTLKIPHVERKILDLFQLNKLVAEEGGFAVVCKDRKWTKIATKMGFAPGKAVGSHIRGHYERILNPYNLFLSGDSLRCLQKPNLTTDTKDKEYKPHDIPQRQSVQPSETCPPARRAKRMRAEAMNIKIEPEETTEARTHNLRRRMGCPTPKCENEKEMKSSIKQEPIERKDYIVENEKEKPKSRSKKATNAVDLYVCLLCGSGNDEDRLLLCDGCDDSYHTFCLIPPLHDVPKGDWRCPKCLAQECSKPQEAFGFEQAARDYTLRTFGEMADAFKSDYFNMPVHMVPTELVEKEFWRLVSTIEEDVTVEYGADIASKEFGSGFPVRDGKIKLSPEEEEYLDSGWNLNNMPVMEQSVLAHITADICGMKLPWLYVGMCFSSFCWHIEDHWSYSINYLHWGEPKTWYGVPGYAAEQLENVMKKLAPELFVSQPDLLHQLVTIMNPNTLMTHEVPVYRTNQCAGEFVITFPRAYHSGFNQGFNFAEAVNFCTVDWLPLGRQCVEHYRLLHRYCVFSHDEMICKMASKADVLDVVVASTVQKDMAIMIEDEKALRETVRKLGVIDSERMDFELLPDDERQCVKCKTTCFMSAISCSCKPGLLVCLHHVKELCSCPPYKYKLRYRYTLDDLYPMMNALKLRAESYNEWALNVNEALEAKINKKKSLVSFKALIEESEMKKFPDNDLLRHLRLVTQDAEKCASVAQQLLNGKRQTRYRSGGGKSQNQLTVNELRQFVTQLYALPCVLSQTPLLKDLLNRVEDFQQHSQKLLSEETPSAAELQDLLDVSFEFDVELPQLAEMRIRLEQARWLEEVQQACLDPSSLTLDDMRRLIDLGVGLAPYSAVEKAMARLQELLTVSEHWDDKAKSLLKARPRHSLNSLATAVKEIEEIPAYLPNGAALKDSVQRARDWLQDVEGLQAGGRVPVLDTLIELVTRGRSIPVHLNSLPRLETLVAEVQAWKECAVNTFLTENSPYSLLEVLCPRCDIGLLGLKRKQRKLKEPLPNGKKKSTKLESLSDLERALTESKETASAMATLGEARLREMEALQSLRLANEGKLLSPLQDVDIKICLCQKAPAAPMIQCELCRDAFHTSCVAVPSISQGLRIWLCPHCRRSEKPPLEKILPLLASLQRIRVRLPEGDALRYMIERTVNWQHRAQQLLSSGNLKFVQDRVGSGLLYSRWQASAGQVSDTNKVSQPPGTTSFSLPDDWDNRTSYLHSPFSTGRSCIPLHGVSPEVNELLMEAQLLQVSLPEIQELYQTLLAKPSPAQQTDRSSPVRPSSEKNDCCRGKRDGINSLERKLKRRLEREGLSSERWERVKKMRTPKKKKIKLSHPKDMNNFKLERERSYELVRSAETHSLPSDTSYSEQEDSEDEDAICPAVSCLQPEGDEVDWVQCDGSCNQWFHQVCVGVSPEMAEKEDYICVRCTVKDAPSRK
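Compound dilutions met 200 nM (final) KDM5BΔAP for 10 min at room temperature before substrate addition. The substrate mix held 12.5 µM H3K4me3 with cofactors 25 µM α-ketoglutarate and 50 µM Fe²⁺. NADH signal gain over 30 min defined activity.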
Active calls of the source: *; i = inactive. Potency is the fitted concentration of half-maximal effect.

SMILES | KDM5B inhibitor
Cc1cc2nccc(-c3ccc(F)cc3)n2n1 | i
CC1CCN(Cc2nnnn2CC(=O)N(C)Cc2ccccn2)CC1 | i
CCc1ccc(C(=O)NCc2nnc3cc(-c4nc(C(C)C)no4)ccn23)cc1 | i
CN(C)C[C@@H]1CN(c2ccncn2)C[C@H]1NC(=O)COc1ccc(Cl)cc1 | i
CC(NC(=O)CSc1nc2c(c(=O)n(C)c(=O)n2C)n1Cc1ccccc1F)c1ccccc1 (centres undefined) | i
COc1ccc(Cl)cc1-n1nnc(C(=O)Nc2cccc(C(F)(F)F)c2)c1C | i
O=C(CSc1nc2ccccc2s1)Nc1cc(F)ccc1F | i
CCCc1noc(-c2ccn3c(CNC(=O)c4ccc(C)cc4C)nnc3c2)n1 | i
CN1C[C@@H](NC(=O)CC(C)(C)CC(=O)O)C[C@H]1c1nc(-c2ccc3c(c2)OCO3)no1 | i
CC(C)n1nc(C(=O)NCCCN2CCCC2)c2ccccc2c1=O | i
Cc1cnc(C(=O)Oc2ccc(-c3ccc(C#N)cc3)cc2)cn1 | i
O=C(COC(=O)c1cccnc1Nc1cccc(C(F)(F)F)c1)NCc1ccc2c(c1)OCO2 | i
O=C(CCc1cccnc1)NCCc1ccccn1 | i
O=C(NCC1CCCO1)c1cc(S(=O)(=O)N2CCOCC2)c(Cl)cc1Cl (centres undefined) | i
COc1ccc(/C=C/c2ccc3c(c2)C(=O)N2C[C@@H](NC(=O)CC(C)(C)CC(=O)O)C[C@H]2C(=O)N3)cc1 | 22.4µM*
COc1ccccc1-c1nnc(SCC(=O)N(C(C)C)C(C)C)n1N | i
C[C@]1(CO)[C@H]2Cc3sc(-c4ccccc4)nc3[C@@H](CC(=O)O)[C@]2(C)CC[C@H]1O | 31.6µM*
Cc1nn(CC(=O)N2CCCCCC2)c(=O)c2nc(-c3ccccc3)sc12 | 31.6µM*
O=C(NCc1ccncc1)c1ccc(Cn2ccn3nc4c(c3c2=O)CCCC4)cc1 | i
COc1ncc(-c2ccc3ncn(-c4ccc(F)cc4F)c(=O)c3n2)cn1 | 39.8µM*
COCCNC(=O)NC(=O)CN(C)c1ccccc1 | i
COc1ccc(C(CNC(=O)c2ccc(Br)o2)N2CCCCCC2)cc1 (centres undefined) | i
N#Cc1ccc(COC(=O)c2ccc(CN3CCCC3=O)cc2)c(F)c1 | i
O=C1CO[C@H]2CN(C3CCC3)C[C@H]2N1Cc1ccc(F)cc1 | i
Cc1ccc2oc(-c3cccc(NC(=O)c4ccc(C#N)cc4F)c3)nc2c1 | i
SMILES | KDM5B inhibitor
NS(=O)(=O)c1ccc(CNc2nccc(-c3cccnc3)n2)cc1 | 31.6µM*
O=C(Cn1cccc1-c1nc(-c2ccc(F)cc2)no1)NCCc1ccc(Cl)cc1 | i
Fc1ccc(-c2cnc([C@@H]3COCCN3CC3CC3)[nH]2)cc1 | i
CCOc1cc(=O)n2c(c1C(=O)Nc1cccc(F)c1C)CCCC2 | i
COc1ccc2cc([C@H](C)C(=O)NCCc3cccs3)ccc2c1 | i
COCc1ccc2c(c1)c(OC(C)(C)C(=O)Nc1cccnc1)nn2Cc1ccccc1 | i
CNC(=O)c1cc(-c2ccc(OC)nc2)cc2c1OCCN2Cc1cccnc1 | 28.2µM*
COc1ccc(Cl)cc1C(=O)NCCc1noc(C)n1 | i
COCCn1cnc2ccc(-c3cccc(C(F)(F)F)c3)nc2c1=O | i
Cc1cn2nc(-c3nc(C4CCCN(C(=O)c5sccc5C)C4)no3)cc2c(=O)[nH]1 (centres undefined) | 25.1µM*
NC(=O)c1ccc(CN(C(=O)/C=C/c2cccs2)C2CC2)cc1 | i
O=C(Nc1cc(=O)[nH]c2nc(Cc3ccccc3)nn12)c1ccc(Cl)cc1Cl | i
Cc1nn(C)c(C)c1CCC(=O)N[C@@H]1CN(c2ccncn2)C[C@H]1CN(C)C | i
Cc1ccc(C)c(C(=O)N[C@@H]2CN(c3ccncn3)C[C@H]2CO)c1 | i
COCCNc1cc(-c2cc(C(F)(F)F)ccn2)c2cc[nH]c2n1 | i
CC(C)Cc1nc(OCC(=O)N2CCOCC2)c(C#N)c2c1CCCC2 | i
O=C(O)c1ccc(CSC(F)F)o1 | i
COC(=O)c1ccc(CNC(=O)c2ccccc2-c2ccccc2)cc1 | i
CC1(COc2cccnc2)COc2ccc(C(=O)Nc3ccc4[nH]ccc4c3)cc2N1 (centres undefined) | i
CCN1CCCCC12Cc1ccccc1CN(C(=O)C(C)C)C2 (centres undefined) | i
CCCCN(C)C(=O)Cn1nc(C)c2sc(-c3ccccc3)nc2c1=O | 28.2µM*
COc1ccc(-c2cc(N3CCC(NC(=O)CCc4ccccc4OC)CC3)n[nH]2)cc1 | i
CCC(=O)Nc1cc(-c2nc3cc(OC)ccc3o2)ccc1C | i
CCN1CCN(C(=O)CN2C(=O)c3cccnc3Oc3ccc(Cl)cc32)CC1 | i
Cc1ccc2[nH]c(=O)c(CCC(=O)N3CCCCC3)cc2c1 | 28.2µM*
SMILES | KDM5B inhibitor
C#CCNC(=O)c1nc(-c2cc(Cl)cc(Cl)c2)c2ccccn12 | 10µM*
COc1ccc(C(=O)C(C)OC(=O)c2cc(=O)c3ccccc3o2)cc1 (centres undefined) | i
CCC1CCc2sc(C(=O)N3CCN(c4ccccn4)CC3)cc2C1 (centres undefined) | i
COc1ccc(C2CCCN2C(=O)NCCn2ccnc2)cc1OC (centres undefined) | i
O=C(NC(c1ccccc1)C1CC1)c1cc(Cl)nc(Cl)c1 (centres undefined) | i
COC(=O)CCN(C)CC1CCCO1 (centres undefined) | i
CC(C)CNC(=O)C1Cn2cccc2C(=O)N1Cc1cccnc1 (centres undefined) | i
CCOC(=O)c1c(NC(=O)COc2ccc(OC)cc2)sc(C)c1Cc1ccc2c(c1)OCO2 | i
c1cncc(-c2ccnc(NCC(c3cccnc3)N3CCCCC3)n2)c1 (centres undefined) | 31.6µM*
CN(C)Cc1nnc(C2CC(NC(=O)c3ccn(C)c(=O)c3)C2)n1C (centres undefined) | 31.6µM*
CN(C)CCNC(=O)c1ccc2nc(Cc3ccccc3)oc2c1 | i
CNC(=S)NNC(=O)c1ccc(Br)s1 | i
Cc1cc(C[C@@H]2COC[C@@H]2NC(=O)c2c(-c3ccccc3)noc2C)on1 | i
Cc1nc(CC(=O)Nc2ccc(C)c(C)c2)cs1 | i
COCCCN1C(=O)CC[C@H]2CN(Cc3cc(CC(C)C)n[nH]3)CC[C@H]21 | i
O=C(O)COc1ccc2cc(-c3ccc(OC(F)(F)F)cc3)c(=O)oc2c1 | i
CC(C)NS(=O)(=O)c1ccc2c(c1)nc(CCC(N)=O)n2C(C)C | i
CC(=O)Nc1cccc(-c2cc(-c3ccncc3)c3cncn3c2)c1 | i
O=C(c1cc(F)ccc1F)N1CCC(n2cc(-c3nc(C4CC4)no3)nn2)C1 (centres undefined) | i
CN(CCCOc1ccccc1)CCC(=O)N(CC#N)CC#N | i
O=C(NCC1CC1)c1nc2c(o1)CCN(Cc1ccc3[nH]ccc3c1)CC2 | i
N#Cc1cn(CC(=O)NCc2ccc(F)cc2)c2ccccc12 | i
NCCCN1C(=O)CC[C@H]2CN(C(=O)c3ccc4c(c3)CCC4)CC[C@H]21 | i
Fc1cc(F)cc(Cc2nc3nccc(-c4cccs4)n3n2)c1 | 25.1µM*
O=C(COc1ccc(-c2nnc3n2CCCC3)cc1)NCc1ccccc1 | i
Cn1c(=O)c2c(ncn2CC(=O)Nc2ccc(F)c([N+](=O)[O-])c2)n(C)c1=O | i
Cc1oc(-c2ccc(Cl)cc2)nc1CS(=O)CC(=O)NCCN1CCOCC1 (centres undefined) | i
Cc1cc(CNC(=O)c2cc(-c3ccccc3C)cc3c2OCCN3C)no1 | 35.5µM*
